# Bioassay records from PubChem BioAssay.
# PINK1 expr mod: modulators of PINK1 expression; 410,000 tested, 0.2% active; Potency, µM (highest dose often 76.6 µM), inactives show top-dose activation (PINK1 increase), actives largely listed as activators; AID 624263; PINK1 immunofluorescence, high-content cytometry, 24 h; active means well fitted activation curve with a large enough effect; inconclusive means small, poorly fitted or top-dose-only effect; cell line not stated here; further: potency means the concentration at half of the fitted maximal effect; % of control where 0% means no effect; nearly all actives have a fitted effect of over 65% in size
#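 Compound titrations (5 concentrations, 24 h) on a stable cell line; DMSO and CCCP controls. Endpoint: fixed-cell PINK1 immunofluorescence with mitochondrial, cell and nuclear markers, scanned by microplate cytometer.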
# Gal4-VP16 FLuc: inhibits Gal4-VP16 luciferase reporter, ROR gamma counter-screen; 310,000 tested, 3.5% active; Potency, µM (doses to about 53.6 µM), for inactives: top-dose activity, negative = inhibition, actives largely listed as inhibitors; Drosophila S2 Gal4-VP16 UAS-luciferase, luminescence, 20 h;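 further: Gal4-VP16 expression switched on by copper sulfate through the metallothionein promoter; potency means the concentration at half of the fitted maximal effect; on the % scale 0 is the no-effect control and ±100 the full control effect; nearly all actives have a fitted effect of over 50% in size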
# ClpP mod: qHTS Assay for Activators of ClpP. Potency, µM (titrated, usually from 57.5 µM), inactives show top-dose activity change, negative = active. 340,000 tested, 1.9% active. purified B. subtilis ClpP, FRET peptide cleavage, 20 min; active means well fitted falling curve with a large enough effect; inconclusive means small, poorly fitted or top-dose-only effect; inactive means no such curve, though single readings can be large or run the other way; further: potency means the concentration at half of the fitted maximal effect; the source files actives as falling curves though it sought activators and does not explain the sign; nearly all actives have a fitted effect of over 65% in size
# Target sequence (P80244 whole entry, looked up): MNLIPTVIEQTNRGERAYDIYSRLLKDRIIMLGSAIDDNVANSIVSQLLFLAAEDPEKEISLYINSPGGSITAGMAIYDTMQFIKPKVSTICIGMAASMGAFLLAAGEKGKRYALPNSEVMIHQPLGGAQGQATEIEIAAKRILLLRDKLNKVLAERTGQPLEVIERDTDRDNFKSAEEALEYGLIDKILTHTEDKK
#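 Buffer: 100 mM Tris/HCl pH8, 100 mM KCl, 0.05% low protease BSA, 2.5% glycerol, 0.01% Tween-20. ClpP 10 microg/mL final; 20 min RT; delta FRET normalized to ADEP and DMSO controls.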
# RORg inh: ROR gamma (mouse) transcription inhibition. Drosophila S2 Gal4-RORgamma UAS-luciferase reporter, 20 h. Potency, µM (top dose mostly 53.6 µM), for inactives: top-dose activity change, negative = inhibition, usual class: inhibitors. 310,000 tested, 5.4% active; further: potency means the concentration at half of the fitted maximal effect; on the % scale 0 is the no-effect control and ±100 the full control effect; nearly all actives have a fitted effect of over 60% in size
# Target sequence (P51450 whole entry, looked up, the tested form may be a part): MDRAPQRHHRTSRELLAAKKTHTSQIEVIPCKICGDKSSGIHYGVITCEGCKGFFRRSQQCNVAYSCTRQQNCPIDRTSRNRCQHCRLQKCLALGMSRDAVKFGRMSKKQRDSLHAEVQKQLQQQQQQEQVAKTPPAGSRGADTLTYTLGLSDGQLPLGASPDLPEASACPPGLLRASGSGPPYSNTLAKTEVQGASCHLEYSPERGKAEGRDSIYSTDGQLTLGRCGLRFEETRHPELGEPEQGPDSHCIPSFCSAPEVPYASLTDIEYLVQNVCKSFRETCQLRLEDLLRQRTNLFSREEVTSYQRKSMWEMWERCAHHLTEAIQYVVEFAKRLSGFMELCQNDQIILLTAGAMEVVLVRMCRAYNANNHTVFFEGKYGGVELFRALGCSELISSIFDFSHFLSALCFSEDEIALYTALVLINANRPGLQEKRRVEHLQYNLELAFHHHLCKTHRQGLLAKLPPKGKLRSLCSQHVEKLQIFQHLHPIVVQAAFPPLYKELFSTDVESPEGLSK
#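 Compounds are pin-transferred onto Drosophila Schneider cells expressing a copper-inducible Gal4–ROR gamma transactivation domain fusion. After 1 hr, copper sulfate is added to 700 uM final; luciferase is read 20 hr later.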
# Sfp PPTase inh: inhibitors of Bacillus subtilis Sfp phosphopantetheinyl transferase; Biochemical Sfp PPTase activity, qHTS; 310,000 tested, 3.5% active; Potency, µM, inactives show largest response in the series, negative = inhibition, usual class: inhibitors; AID 1490;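 further: the enzyme is Sfp with the accession as filed and its product quenches rhodamine fluorescence; potency means the concentration at half of the fitted maximal effect; 0% = enzyme reaction without inhibitor and -100% = no enzyme wells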
#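 After 15 min at room temperature with compound, 15 nM Sfp received 5 uM rhodamine-CoA plus 12.5 uM BHQ-2-ybbR (50 mM Hepes pH 7.6, 10 mM MgCl2). Rate came from the fluorescence difference over 30 min, ex 525/em 598 nm.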
# Epigenetic derep: derepresses silenced GFP reporter in murine cells. AID 1865. Potency, µM (highest dose often 53.9 µM), without a hit: top-dose GFP activation, usual class: activators. 280,000 tested, 0.2% active. murine LDR cells, GFP reporter derepression, 30 h; further: potency means the concentration at half of the fitted maximal effect; % of control where 0% means no effect; nearly all actives have a fitted effect of over 60% in size
#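 Readout is the number of GFP-expressing murine LDR cells, counted by cytometry following washing. Cells were treated with compound for 30 h at 37 C; the stably integrated CMV-GFP locus is normally silent.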
# Sfp PPTase conf: confirmation of Bacillus subtilis Sfp PPTase inhibitors; shares compounds with Sfp PPTase inh; Sfp PPTase enzymatic assay, qHTS titration; Potency, µM (series often up to 114 µM), without a hit: at the highest dose activity change, negative = inhibition, actives largely listed as inhibitors; 380 tested, 79% active; AID 2701;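 further: potency means the concentration at half of the fitted maximal effect; plate controls were uninhibited Sfp reaction for no effect and no enzyme control for full effect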
# Sfp gel assay: Inhibits B. subtilis Sfp phosphopantetheinylation; shares compounds with Sfp PPTase inh; purified Sfp, gel-based phosphopantetheinylation read-out; Potency, µM, actives largely listed as inhibitors; 210 tested, 20% active; AID 2707;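 active means potency below 100 µM; inconclusive means dose-dependent response but potency above 100 µM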;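 further: band intensities scaled against SCH202676 control wells before curve fitting; potency is an IC50 for inhibitors of Sfp transfer activity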
# * = called active by the depositor; i = inactive; ? = inconclusive; · = no result given; ! = not confirmed by another sample; [ ] = another dose, or the depositor's remark. A selection: hits, their analogues and other compounds. The true share with any hit is near 8.1%. Unless noted, the call rests on the fitted dose curve; in most records, active means well fitted curve in the direction sought with a large enough effect; inconclusive means small, poorly fitted or top-dose-only effect, or another doubt; inactive means no such curve, though single readings can be large; an effect the other way counts as inactive or inconclusive.
SMILES,PINK1 expr mod,Gal4-VP16 FLuc,ClpP mod,RORg inh,Sfp PPTase inh,Epigenetic derep,Sfp PPTase conf,others
Cc1ccc(NC(=O)c2cc(S(=O)(=O)N3CCC(C)CC3)cn2C)cc1Cl,0%,·,7%,·,·,2%,·,
O=c1c2c(nc3nc(Cc4ccccc4)[nH]n13)CCC2,-3%,21%,-10%,17%,2%,-1%,·,
O=C(Cc1ccccc1Nc1c(Cl)cccc1Cl)OCO/N=[N+](\[O-])N1CCCC1,·,18µM*,·,?,22µM*,·,26µM*,Sfp gel assay=?
COC(=O)C1CCCCN1Cc1ccc2c(c1)CN(Cc1cn[nH]c1-c1ccc(F)cc1)CCO2 (stereo not drawn),1%,·,·,·,·,·,·,
CCOC(=O)c1[nH]c2ccc(F)cc2c1NC(=O)CCN1CCOCC1,0%,7%,·,27%,-1%,0%,·,
CC(Cc1ccc(O)c(O)c1)(NN)C(=O)O (stereo not drawn),1%,-17%,·,-10%,50µM*,2%,47µM*,Sfp gel assay=i
CC(C)N(C(=O)Nc1ccc2nsnc2c1)C(C)C,2%,-20%,-11%,-11%,4.5µM*,4%,24µM*,Sfp gel assay=i
Cc1ccc(-c2cnc(-c3ccncc3)o2)cc1,-1%,?,?,38%,56µM*,0%,3%,Sfp gel assay=i
c1ccc(Cc2nn3c(COc4ccccc4)nnc3s2)cc1,25%[38.3 µM],17%[0.365 µM],0%,25%,14µM*,-3%,19µM*,
Cn1c(/N=C/c2c(O)ccc3ccccc23)nc2ccccc21,1%[38.3 µM],0%,-12%,21%,0.89µM*,0%,-9%,
COc1cc(=O)n2c(c1C(=O)NCc1nonc1C)CCN(C(=O)c1cccc(C)c1C)CC2,0%,·,·,·,·,·,·,
CN(C)c1ccc(/C=N/NC(=O)c2ccccc2)cc1,10%,-24%,·,?,19%,2%,·,
CO/N=C(/C(=O)N[C@@H]1C(=O)N2C(C(=O)O)=C(CSC(=O)c3ccco3)CSC12)c1csc(N)n1 (stereo partly drawn),·,-2%,·,-20%,56µM*,·,47µM*,Sfp gel assay=6.2µM*
CCN(CC(=O)Nc1cc(C)c(Cl)cc1OC)CC(=O)NC1CCS(=O)(=O)C1 (stereo not drawn),-1%,14%,·,18%,9%,-6%,·,
O=C(COC(=O)/C=C/c1ccco1)NCc1ccccc1Cl,3%,-4%,·,32%,7.9µM*,3%,37µM*,Sfp gel assay=i
Clc1ccc(-c2nn3c(C4COc5ccccc5O4)nnc3s2)cc1 (stereo not drawn),6%,-19%,2%,0%,14µM*,0%,33µM*,
OC1OC[C@@H](O)[C@@H](O)[C@@H]1O (stereo partly drawn),·,1%,·,22%,0%,·,·,
CCOC(=O)c1c(N)sc2c1CCN(Cc1ccccc1)C2,0%,10%,5%,-24%,10µM*,5%,21µM*,
COc1cccc(C(=O)Nc2cccc(NC(=O)c3ccccc3Cl)c2)c1,1%,1%,1%,?,8%,·,·,
Cc1cc(C)nc(NC2=NCCN2C(=O)NC2CCCCC2)n1,2%,12%,2%,-28%,6%,0%,·,
Cc1c(C(=O)NCC2(N3CCOCC3)CCCCCC2)cnn1-c1nccc(-c2ccccc2F)n1,-1%,·,·,·,·,·,·,
Cc1ccc(C(=O)N2CCCCC2CCN2CCCCC2)cc1 (stereo not drawn),0%,·,-2%,·,·,-3%,·,
Cc1ccc(Cn2c(=S)[nH]c3ccc(N4CCOCC4)cc3c2=O)o1,6%,4µM*,26%,3.2µM*,2.5µM*,0%,2.6µM*,
CCC[C@H](NC(=O)[C@H](Cc1ccc(O[S+](=O)([O-])O)cc1)NC(=O)OC(C)(C)C)C(=O)NCC(=O)N[C@@H](Cc1c[nH]c2ccccc12)C(=O)N[C@@H](CCC)C(=O)N[C@@H](CC(=O)OCCc1ccccc1)C(=O)O,·,-9%,·,2%,8%,·,·,
C[C@@H]1CN=C2N(CCNC(=O)CCC3CCCCC3)[C@H](Cc3ccc(O)cc3)CN21,0%,1%,1%,17%,16µM*,0%,?,
SMILES,PINK1 expr mod,Gal4-VP16 FLuc,ClpP mod,RORg inh,Sfp PPTase inh,Epigenetic derep,Sfp PPTase conf,others
COc1cc(NCc2ccc3nc(N)nc(N)c3c2C)cc(OC)c1OC,·,-9%,·,-17%,32µM*,-3%,37µM*,
C[C@](N)(Cc1ccc(O)c(O)c1)C(=O)O,0%,?,1%,?,13µM*,2%,21µM*,Sfp gel assay=i
COc1ccccc1CNc1ccc(N2CCCCC2)cc1,4%[38.3 µM],18%,2%,?,18µM*,0%,47µM*,Sfp gel assay=i
O=S(=O)(c1ccc(F)cc1)N1CCN(c2nc(-c3ccccc3)nc3cc(Cl)ccc23)CC1,-2%,·,·,·,·,·,·,
CCc1nn2c(-c3ccco3)ccnc2c1-c1ccccc1,3%,·,1%,·,·,-1%,·,
COCCNC(=O)c1c(N)sc2c1CCCC2,·,-2%,·,-15%,14µM*,0%,37µM*,
O=C1CC(C(=O)N2CCOc3ccc(CN4CCC(Oc5cccnc5)CC4)cc3C2)c2ccccc21 (stereo not drawn),0%,·,·,·,·,·,·,
CC(C)(C)C1CCC2(CC1)SCC(=O)N2c1ccccc1 (stereo not drawn),10%[38.3 µM],0%,-1%,22%,10%,-1%,·,
Cc1ccc(-c2ccc(CCC(=O)O)n2-c2ccc(C(C)C)cc2)cc1,0%,·,-29%,·,·,-1%,·,
CC(C)(C)C(=O)Nc1ccc(C(=O)N/N=C/c2ccccc2OC(=O)c2ccc(Cl)cc2)cc1,3%,-4%,1%,5%,-5%,0%,·,
O=c1c2c3nc4ccccc4nc3n(Cc3ccccc3)c2ncn1Cc1ccco1,4%,?,-30%,?,2.8µM*,?,5.9µM*,
COC(=O)c1cccc(-n2c(CCC(=O)O)ccc2-c2cccs2)c1,0%,-9%,-1%,4%,4µM*,-2%,21µM*,Sfp gel assay=?
CCC(C)NC(=O)Cn1c(=O)n(CC2CCC(C(=O)NC)CC2)c(=O)c2sccc21 (stereo not drawn),1%,·,0%,·,·,0%,·,
Cc1cc(SCC(=O)NN)c2cc(Br)ccc2n1,-3%,-21%,·,-18%,22µM*,5%,?,
c1cn2cc(CSC3CCCCC3)nc2s1,3%,?,0%,?,3.2µM*,2%,0%,Sfp gel assay=i
Cc1ccc(-c2cc(C(=O)NCc3ccco3)c3ccccc3n2)s1,11%,?,32µM*,?,2.8µM*,3%,47µM*,Sfp gel assay=?
Cc1c(CCC(=O)O)c(=O)oc2cc3occ(-c4ccc(Cl)cc4)c3cc12,-1%,-3%,·,12%,?,·,·,
CCCCN(C)C(=O)CN1C(=O)CCn2nc(-c3cn(C)c4ccccc34)cc21,2%,·,-29%,·,·,-2%,·,
